Screening results from PubChem BioAssay.
HIF-2a inh = HIF-2a inhibition; 786-0 RCC cells HIF-2a reporter, luciferase luminescence, overnight; inhibition, % at 18.8 µM; 360,000 compounds, 0.72% hits;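 active means inhibition of the luminescence signal of 40% or more relative to plate controls, in a single-dose primary screen at 18.75 µM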
Peg3 promoter = Peg3 promoter activity inhibition; 360,000 compounds, 1.7% hits; HeLa PEG-Prom luciferase reporter, luminescence, overnight; inhibition, % at 20 µM; AID 588405;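 active means inhibition of at least 50% at 20 µM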
CF NFkB block = blocks PAF-induced NF-kB reporter in cystic fibrosis cells. KKLEB NF-kB-GFP reporter, GFP fluorescence overnight. inhibition, % at 5 µM. 360,000 compounds, 0.86% hits. AID 588850;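 active means at least 50% inhibition at 5 µM, scaled per plate between neutral and stimulator controls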;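 further: PAF is a Pseudomonas aeruginosa culture filtrate used as stimulus; plate controls were PAF-stimulated DMSO wells for no effect and unstimulated DMSO wells for full effect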
KKLEB cytotox = reduces viability of KKLEB cystic fibrosis airway cells; KKLEB CF airway cells viability, ATPlite luminescence, overnight; active compounds read low; cells stimulated with P. aeruginosa culture filtrate; 360,000 compounds, 0.36% hits; activity change (cytotoxicity), % at 5 µM;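 active means corrected activity change at or below -50% at 5 µM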
Mdm2-MdmX inh = human Mdm2/MdmX binding inhibition. AID 485346. inhibition, % at 8 µM. SaOS-2 split-luciferase Mdm2/MdmX complementation, luminescence. 330,000 compounds, 3% hits;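 active means inhibition of at least 50% at 8 µM in the primary screen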
ABHD5 PLIN5 PPI = inhibitors of human ABHD5-perilipin-5 interaction; 360,000 compounds, 0.78% hits; inhibition, % at 4 µM; Split G. princeps luciferase complementation, luminescence, 4 h;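 active means inhibition above the mean inhibition across every tested compound plus 3 SD, cut at about 22% in these data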;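 further: 0% = DMSO only wells and the 100% control is not disclosed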
Mdm2 MdmX conf = confirmation of human Mdm2/MdmX interaction inhibitors; shares compounds with Mdm2-MdmX inh; Mdm2-MdmX binding, luminescent assay; inhibition, % at 8 µM; 10,000 compounds, 55% hits; AID 489028; in the data active means inhibition above about 40%
FLuc counter = inhibits full-length luciferase, flagging false Mdm2/MdmX hits; shares compounds with Mdm2-MdmX inh; SaOS-2 full-length luciferase counterscreen, luminescence; inhibition, % at 8 µM; 6,200 compounds, 77% hits;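 active means mean inhibition at 8 µM reaching about 37%, which flags the compound as non-specific, limit read from the data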;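 further: p53-null SaOS-2 cells with luciferase driven by a doxycycline-inducible promoter; compound on cells about two nights before reading with doxycycline added after day one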
Numbers without * were called inactive; x = no result shown. In the library only some 4.6% were active in any assay of this set; here they are far more common.

SMILES	HIF-2a inh	Peg3 promoter	CF NFkB block	KKLEB cytotox	Mdm2-MdmX inh	ABHD5 PLIN5 PPI	Mdm2 MdmX conf	FLuc counter
CC(C)(O)C#Cc1ccc(C(=O)N2CCCC2C(=O)O)s1 (configuration not stated)	-2.1	-3.5	1.2	1.3	-5.4	0.1	x	x
CCCCN(CC)CCNC(=O)c1ccc2c(Cl)c3c(nc2c1)CCC3	-4.9	3.5	-1.3	-7.4	39.4	12.7	x	x
NCC12CC3CC(C1)CC(c1ccc(Br)cc1)(C3)C2	-16.0	103.8*	7.9	-10.5	71.9*	15.3	31.2	x
CC(=O)Nc1ccc(CNc2ncnc3ccc(-c4c(C)noc4C)cc23)cc1	-52.8	-64.5	-79.4	-29.7	88.0*	4.4	68.4*	49.0*
CCOc1ccc(N(CC)C(=O)CCS(=O)(=O)c2cccc3nonc23)cc1	-7.1	19.2	-11.6	6.3	9.7	1.1	x	x
CC1(C)CCN2CCC(C)(C)c3c(O)ccc1c32	14.9	47.8	23.4	-9.7	91.5*	11.0	83.0*	40.4*
Cc1ncc([N+](=O)[O-])n1CC(=O)Nc1ccc(F)cc1F	24.4	9.5	1.6	-3.0	15.4	6.5	x	x
C/C(=N/NC(=O)CN(c1ccccc1)S(=O)(=O)c1ccccc1)c1ccccc1O	24.6	41.9	-7.6	-7.7	71.8*	1.0	60.1*	26.8
CCCCCC(=O)Nc1ccc2oc(-c3cncc(Br)c3)nc2c1	-157.2	-117.1	10.8	-7.6	57.9*	0.0	-9.2	x
COc1ccc(S(=O)(=O)NCc2ccco2)cc1NC(=O)c1ccccc1	3.6	19.6	-6.3	6.7	17.8	-5.2	x	x
CCN(c1ccccc1)S(=O)(=O)c1ccc(Oc2ccccc2C(C)=O)nc1	14.0	23.8	2.9	5.0	7.6	-4.6	x	x
COc1cccc(N2CCN(c3ncnc4c3cnn4-c3ccc(C)cc3C)CC2)c1	-121.7	101.8*	80.3*	-82.9*	89.5*	-2.9	100.2*	28.0
Cc1ccc(Nc2nnc(SCC(=O)Nc3ncc(S(=O)(=O)c4ccc([N+](=O)[O-])cc4)s3)s2)cc1	-5.5	12.2	20.8	-36.1	62.1*	-9.1	15.9	x
Oc1nc(Nc2ccc(Cl)cc2Cl)sc1/C=C1\C=Nc2ccccc21	-54.8	4.9	5.2	6.2	86.0*	-3.0	34.1	x
COc1ccc(-c2ccc3c(c2)S(=O)(=O)c2cccc(C(=O)NCCOc4ccccc4Cl)c2C3=O)cc1OC	-15.4	87.1*	-0.5	-22.0	95.3*	4.1	27.9	x
CC(C)[C@H](NC(=O)c1ccccc1F)C(=O)OCC(=O)NC1CC1	10.3	10.0	-8.6	2.4	-15.3	7.4	x	x
CC(C)=CCc1c(O)cc(O)c2c(=O)c3c(CC=C(C)C)c(O)ccc3oc12	x	x	x	x	93.8*	x	28.9	x
CCOC(=O)C1=C(C)NC(C)=C(C(=O)OCC)C1c1ccccc1/C=C/C(=O)OC(C)(C)C	x	x	x	x	71.6*	x	30.9	x
Cc1ccc(NC2=C/C(=N/S(=O)(=O)c3cccs3)c3ccccc3C2=O)cc1	-152.1	-88.0	80.0*	-70.0*	53.3*	-3.8	60.8*	12.0
CCCCN(CC)CCCNC(=O)c1cc2c(-c3ccc(OC)c(OC)c3)nn(C)c2s1	14.3	-22.5	-18.8	-10.5	56.5*	6.9	66.7*	81.9*
O=C1NC(=Nc2cccnc2)S/C1=C/c1ccc(F)cc1	-1.7	-12.2	24.6	-16.0	51.5*	-1.7	19.5	x
O=C(NC1CCN(Cc2ccccc2)CC1)c1[nH]c(C(F)(F)F)nc1-c1ccccc1	19.3	-0.9	-24.9	-15.6	x	-5.2	x	x
C/C(=N\NC(=O)c1nnn(-c2nonc2N)c1-c1cccs1)c1ccc(O)cc1	5.0	23.5	1.5	4.1	-4.7	-8.6	x	x
O=C(CSc1nc2ccccc2n1-c1ccccc1)Nc1ncc(Cl)cc1Cl	6.9	10.8	2.2	11.8	87.6*	2.8	81.0*	22.4
Cc1cc(C(=O)N2CCC2(C)C(=O)Nc2cccc3c2CCCC3)nn1C (configuration not stated)	16.4	-7.4	23.9	3.8	x	-11.2	x	x
SMILES	HIF-2a inh	Peg3 promoter	CF NFkB block	KKLEB cytotox	Mdm2-MdmX inh	ABHD5 PLIN5 PPI	Mdm2 MdmX conf	FLuc counter
O=C(N/N=C/c1ccc2c(c1)OCO2)c1sc2cc(Cl)ccc2c1Cl	-49.9	31.1	6.8	-6.9	62.5*	0.2	37.3	50.3*
COc1ccc(NC(=O)Cc2nnc(SCC(=O)Nc3nccs3)n2C)cc1	-8.9	-18.4	-24.8	2.1	6.8	10.5	x	x
O=C(Nc1cccc(S(=O)(=O)N2CCCC2)c1)c1cc(=O)[nH]c2ccccc12	10.2	28.0	8.8	-0.7	17.1	-8.6	x	x
COc1ccc(NC(=O)CSc2nc3sc(C)c(C)c3c(=O)n2Cc2ccco2)cc1	-21.0	13.4	17.3	-32.3	87.3*	5.3	11.6	x
COc1ccc2oc(C(=O)Nc3ccc(S(=O)(=O)N(C)C4CCN(C)CC4)cc3)c(C)c2c1	-10.3	75.0*	0.7	-7.3	96.4*	12.4	45.6*	47.0*
CC1CCCCC1NC(=O)COC(=O)c1c2c(nc3ccccc13)/C(=C\c1ccco1)CC2 (configuration not stated)	11.2	17.4	-5.8	-1.1	x	5.3	x	x
CN1CCN(c2cc(-c3cc(O)c4ncccc4c3)ccn2)CC1	17.1	41.0	-5.4	-11.7	60.1*	4.5	45.5*	19.6
Cc1ccc(C(C(=O)NCc2ccco2)N(C(=O)CNC(=O)c2cccs2)c2c(C)cc(C)cc2C)cc1 (configuration not stated)	6.5	57.7*	28.3	-34.3	87.0*	2.2	52.9*	43.2*
CCOc1ccc2nc(NC3=NC(C)(C)C=C(C)N3)nc(C)c2c1	-2.1	52.7*	-27.6	-5.1	71.6*	3.1	33.9	x
Cc1cccnc1NC(=S)NC(=O)c1oc2ccccc2c1C	-285.3	-369.9	-16.6	-2.9	-73.4	-3.4	x	x
COc1ccc(/C=C2/CCOC2=O)cc1	-16.1	-36.5	-4.1	6.6	19.1	0.0	x	x
Cc1ccc(SCCc2cc[n+](CC(=O)c3ccccc3)cc2)cc1	4.0	-10.8	10.2	2.4	3.6	2.4	x	x
COC(=O)Cn1nnnc1-c1nc2cc(C)c(C)cc2[nH]c1=O	6.0	x	x	x	x	5.1	x	x
O=C(Nc1nc2ccccc2[nH]1)c1ccc(OC(F)F)cc1	-70.3	-116.3	-4.5	-24.5	-34.9	-10.0	x	x
O=C1NC[C@H](CCCCN2CCN(CCc3ccc(O)cc3)C(=O)C2=O)N(CCC2CCCCC2)C1=O	-2.3	x	x	x	x	4.8	x	x
COc1ccc(C(CNC(=O)c2ccc(S(=O)(=O)N3CCCC3)cc2)N(C)C)cc1OC (configuration not stated)	7.6	8.2	-11.8	11.0	-11.7	-0.1	x	x
